Results filed as inconclusive are left out. Unmarked numbers belong to inactive results. The source made the active and inactive calls. Calls come from the whole dose curve; as a rule, active = well fitted cell-killing curve with a large enough effect; inconclusive = small, poorly fitted or top-dose-only effect, or effect the other way; inactive = no such curve, though single readings can be large or run the other way.
% is set by controls: 0 for no effect and ±100 for the full control effect; potency is the fitted concentration of half-maximal effect.

The experiment deals with CAOV3. Put plainly: Confirmatory qHTS for gynecologic anti-cancer compounds from libraries of approved drugs and bioactive compounds. Note: nearly all actives have a fitted effect of over 55% in size. The following applies: gynecologic cancer cell panel viability, ATPlite luminescence, 48 h; series mostly up to 57.6 µM. A digest of the protocol:
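1,000 cells/well; 16 h pre-incubation 37 C, 5% CO2; pin-transferred cpd in DMSO, 11 conc (1:3), 57.5 uM–0.977 nM; 48 h; ATPlite, 15 min RT; luminescence → IC50.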
In the case of `OCCNC1CCCc2c1[nH]c1ccc(-c3ccccc3)cc21` (centres undefined), the Potency was 24.3 µM (active). Take `Cc1cc(Nc2nc(N[C@@H](C)c3ccc(F)cc3)c(C#N)cc2F)n[nH]1`: the Potency is 17.2 µM (active). The same measure, in the same setting: the same measure for `COc1ccc(OC)c(-c2nnc3ccc(-c4ccc(OC)c(O[C@@H]5CCOC5)c4)nn23)c1`: 8.63 µM (active). In the case of `COc1cc(N2CCC(N3CCN(C)CC3)CC2)ccc1Nc1ncnc(Nc2ccccc2S(=O)(=O)C(C)C)n1`, the Potency is 15.3 µM (active). Regarding `CCc1c2c(nc3ccc(O)cc13)-c1cc3c(c(=O)n1C2)COC(=O)[C@]3(O)CC`, the Potency was 0.0385 µM (active).

Take `CCn1c(-c2nonc2N)nc2c(C#CC(C)(C)O)ncc(OCC3CCCNC3)c21` (centres undefined): the Potency was 24.3 µM (active). Consider `COc1ccc2cc3[n+](cc2c1OC)CCc1cc2c(cc1-3)OCO2`, for which the Potency result was “inactive”. Regarding `CC[C@H](Nc1ncnc2nc[nH]c12)c1nc2cccc(F)c2c(=O)n1-c1ccccc1`, the activity change, negative = viability loss is -13.8% [at 10.7 µM]. `Cc1cc(SCc2sc(-c3ccc(C(F)(F)F)cc3)nc2C)ccc1OCC(=O)O`: the Potency result was “inactive”. For `O=c1[nH]c(=O)n([C@H]2C[C@H](O)[C@@H](CO)O2)cc1Br`, the Potency result was “inactive”. `Cc1cc(Nc2cc(N3CCN(C)CC3)nc(/C=C/c3ccccc3)n2)n[nH]1`: the Potency was 7.69 µM (active). Consider `CN(c1nccc(=O)[nH]1)C1CCN(c2nc3ccccc3n2Cc2ccc(F)cc2)CC1`, for which the Potency entry is “inactive”.

Take `CCS(=O)(=O)N1CCN(c2ccc(Nc3ncc(C(N)=O)c(NC4CC4)n3)cc2)CC1`: the Potency is 6.85 µM (active). `C1CCC(C(CC2CCCCN2)C2CCCCC2)CC1` (centres undefined): the Potency is 24.3 µM (active).

The values above are taken from PubChem BioAssay AID1345085 (National Center for Advancing Translational Sciences (NCATS), 2018).
